PubChem BioAssay AID652039 (The Scripps Research Institute Molecular Screening Center, 2013)
Hit rate of the full screen: of about 370,000 compounds, about 3,300 (0.89%) were called active.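 Rule for the calls: active = activation above the mean of all tested compounds plus 3 SD, computed per campaign excluding outliers beyond control limits (cut at about 13% in these data); inactive = the rest.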 This excerpt belongs to a sample that is enriched for actives.

target: Kallikrein-7 (Homo sapiens) (UniProt P49862); assay: proKLK7 zymogen activators, primary screen, biochemical, fluorescence intensity (AID 652039); conditions: purified proKLK7, EDANS-DABCYL substrate fluorescence; at 7 µM; stronger effect = higher value; 100% is mature enzyme control, 0% vehicle
Sequence (P49862 whole entry, looked up): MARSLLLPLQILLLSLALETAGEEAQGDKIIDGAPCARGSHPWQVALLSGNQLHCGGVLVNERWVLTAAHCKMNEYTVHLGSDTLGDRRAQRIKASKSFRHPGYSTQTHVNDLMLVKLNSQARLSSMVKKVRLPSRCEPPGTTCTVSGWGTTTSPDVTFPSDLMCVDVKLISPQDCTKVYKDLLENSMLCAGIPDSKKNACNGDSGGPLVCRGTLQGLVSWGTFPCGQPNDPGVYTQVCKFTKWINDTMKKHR

Row | Compound | activation
1 | Cc1ccc(CCn2c3c(c4ccccc42)CN(C)CC3)cn1 | -0.24% (inactive)
2 | O=C(CSc1nnc(-c2cccc(Cl)c2)n1Cc1ccco1)Nc1ccc(OCc2ccccc2)cc1 | 0.41% (inactive)
3 | COC(=O)c1cc(N2CCNCC2)nc2ccccc12 | 78.9% (active)
4 | C[C@H](C(=O)N(C)c1ccccc1)[C@@H](O)c1ccc(Cl)cc1 | 0.11% (inactive)
5 | CCOC(=O)N1CCN(C(=O)C[C@H]2C[C@@]3(C(=O)OC)C(=C[C@H](C(C)(C)C)O[C@@H]3C)N(Cc3ccc(Cl)cc3Cl)C2=O)CC1 | 0.88% (inactive)
6 | Cc1ccc(-c2nc(C3CCCN(S(=O)(=O)c4ccc(Br)s4)C3)no2)cc1 (stereo not given) | 0.38% (inactive)
7 | CN(C)CCN1CCN(c2cc(-c3cccc(Cl)c3)nc3ccnn23)CC1 | 18.8% (active)
8 | COC(=O)C[C@@H]1CC[C@@H]2[C@@H](COc3ccc(NC(=O)Nc4ccc(F)c(F)c4)cc3C(=O)N2C)O1 | 0.06% (inactive)
9 | Cc1cc([N+](=O)[O-])nn1Cc1ccc(F)cc1 | 0.68% (inactive)
10 | COC(=O)C[C@@H]1CC[C@H]2[C@@H](COc3ccc(NS(=O)(=O)CC(F)(F)F)cc3C(=O)N2C)O1 | -0.11% (inactive)
11 | Cc1c(C(C)c2ccccc2O)[nH]c2ccccc12 (stereo not given) | 0.01% (inactive)
12 | CC1CCN(C(=O)Cn2cc(C(=O)c3ccco3)c3ccccc32)CC1 | 0.78% (inactive)
13 | CSc1ccc(C=Nn2c(-c3ccc(F)cc3)n[nH]c2=S)cc1 | -0.19% (inactive)
14 | Cc1c(CC(=O)NCC(=O)NCC(=O)O)c(=O)oc2cc3oc4c(c3cc12)CCCC4 | -11.5% (inactive)
15 | COc1cccc(/C=C2\CC3(OC(C)=O)CCCN2C3)c1 (stereo not given) | 0.57% (inactive)
16 | CC(=O)c1cc(-c2ccc3ccccc3c2)c(=O)n2c1CCC2 | 0.82% (inactive)
17 | Cc1ccccc1C(=O)O | -0.39% (inactive)
18 | COc1cc(C(=O)N2C(=O)c3cccc(N)c3C2=O)cc(OC)c1OC | 50.3% (active)
19 | COC(=O)c1ccccc1-n1cc(COC(=O)NCCc2ccccc2)nn1 | -0.71% (inactive)
20 | Cc1ccc(-n2c(=O)c(C#N)cc3c(=O)n4ccccc4nc32)cc1C | 2.54% (inactive)
21 | O=C(c1cccc(N2CCCC2=O)c1)N1CCOCC1 | -0.32% (inactive)
22 | CC(c1c[nH]c2ccccc12)c1c(-c2ccccc2)n(C)c2ccccc12 (stereo not given) | -7.26% (inactive)
23 | COc1cc(C)ccc1OCC(=O)OCC(=O)c1ccc[nH]1 | -0.43% (inactive)

Row | Compound | activation
24 | C#Cc1cc(N2CCN(C(=O)c3ccoc3)CC2)n2nc(-c3cccc(Cl)c3)cc2n1 | -41% (inactive)
25 | Cc1nc2ccc(C(=O)N3CCN(C(=O)C(C)(C)C)CC3)cc2n1C1CCCC1 | -0.33% (inactive)
26 | CCC(=O)Nc1ccc2c(c1)C(=O)N(C)[C@H]1CC[C@H](CC(=O)NCCOC)O[C@@H]1CO2 | -0.03% (inactive)
27 | CCCC[C@H]1C2CC(OC(=O)NCc3ccccc3)C(C2)[C@H]2CCCCN21 (stereo not given in full) | 0.07% (inactive)
28 | CC(=O)N1CCN(C(=O)c2cc(-c3ccc(C)o3)nc3ccccc23)CC1 | 35.2% (active)
29 | FC(F)(F)Oc1ccc(-c2cn3cccnc3n2)cc1 | 34.6% (active)
30 | CN(CC1CCCO1)S(=O)(=O)c1ccc(C(=O)Nc2ccc(F)cc2)cc1 (stereo not given) | -0.36% (inactive)
31 | C=CS(=O)(=O)N(Cc1nnn(Cc2ccccc2)c1Br)[C@H](C(=O)OC)C(C)C | -0.36% (inactive)
32 | CCOc1ccccc1C1C(C(=O)OC)=CN(C)C=C1C(=O)OC | 46.1% (active)
33 | O=C(C1CCCN1S(=O)(=O)c1ccccc1)N1CCc2ccccc2C1 (stereo not given) | -0.08% (inactive)
34 | CC(=O)Nc1cncc(-c2ccccc2CO)n1 | -0.16% (inactive)
35 | O=C(Nc1nncs1)c1cccc(S(=O)(=O)N2CCCCC2)c1 | 0.4% (inactive)
36 | Cc1c(C)c2c(OCC(=O)NCCCO)cc3c(c2oc1=O)CCC(C)(C)O3 | 40.1% (active)
37 | CCS(=O)(=O)Nc1cc(C(=O)OC)ccc1C(=O)OC | 21.6% (active)
38 | C#CCN([C@H](C(=O)OC)C(C)CC)S(=O)(=O)c1ccccc1Br (stereo not given in full) | 0.19% (inactive)
39 | CCCSc1ncccc1C(=O)O | 0.67% (inactive)
40 | CCCC[C@H](C(=O)N(CC)c1ccccc1)[C@@H](O)c1ccc2ccccc2c1 | 0.3% (inactive)
41 | Cc1cc(=O)oc2c(C)c(OCC(=O)NCCN3CCOCC3)ccc12 | -0.44% (inactive)
42 | C=CCN1CN(S(=O)(=O)c2ccc(OC)cc2)c2nc3ccccc3nc21 | 2.35% (inactive)
43 | CC(=O)N1CCN(S(=O)(=O)c2cccc(C(=O)NC3CCC(C)CC3)c2)CC1 (stereo not given) | -0.34% (inactive)
44 | COc1cccc2cc(S(=O)(=O)c3ccc(C)cc3)/c(=N/NS(=O)(=O)c3ccc(C)cc3)oc12 | 0.14% (inactive)
45 | Cc1ccccc1CS(=O)(=O)Cc1ccc(C(=O)Nc2ccc(Cl)cc2)o1 | 3.6% (inactive)
46 | COc1ccc2c(c1)CCc1cn3ncc(C#N)c3nc1-2 | 47% (active)

Row | Compound | activation
47 | COc1cccc(-c2nc3n(n2)C(c2ccccc2Cl)C(C(N)=O)=C(C)N3)c1 (stereo not given) | 0.67% (inactive)
48 | CC(CCN1CCC(C(O)(c2ccccc2)c2ccccc2)CC1)Oc1ccc([N+](=O)[O-])cc1Cl (stereo not given) | -0.54% (inactive)
49 | COc1cccc(C(=O)OCc2cc(=O)oc3c(C)c(C)ccc23)c1OC | 0.12% (inactive)
50 | CN(C)S(=O)(=O)c1cccc(C(=O)N/N=C\c2ccco2)c1 | -0.04% (inactive)
51 | CC(=O)N1C(=O)C2(Nc3ccccc3N2)c2ccccc21 | -5.83% (inactive)
52 | O=C(CCCCCN1C(=O)C2C3C=CC(C3)C2C1=O)Nc1ccccn1 (stereo not given) | 0.09% (inactive)
53 | O=C1NC(c2cccc(Cl)c2)Nc2ccccc21 (stereo not given) | 13.9% (active)
54 | CC(=O)Oc1ccc2c(C)c(CC(C)O)c(=O)oc2c1 (stereo not given) | 57.1% (active)
55 | CCOc1ccc2[nH]c(=O)c(CN(Cc3nnnn3CCc3ccccc3)CC3CCCO3)cc2c1 (stereo not given) | -0.26% (inactive)
56 | Cc1cc(=O)[nH]c(SCC(=O)Nc2ccc(F)cc2F)n1 | -0.3% (inactive)
57 | Cc1ccc(CN2CCCCC(NC(=O)C3CCCCC3)C2=O)cc1 (stereo not given) | -0.03% (inactive)
58 | COc1cccc(NC(=O)CN(C)C(=O)Cc2ccc(Cl)cc2Cl)c1 | -0.14% (inactive)
59 | CNc1cncc(-c2cccc(C(=O)N3CCOCC3)c2)n1 | 49.4% (active)
60 | COc1cc(/C=C/C(=O)OCC(=O)N2CCOCC2)ccc1OCC#N | 3.33% (inactive)
61 | CCOC(=O)c1c(NC(=S)Nc2ccccc2)sc2c1CCN(C)C2 | 33.8% (active)
62 | COc1cc(NC(=O)C2CCCN(S(=O)(=O)c3ccc(C(C)(C)C)cc3)C2)cc(OC)c1 (stereo not given) | 0.22% (inactive)
63 | COc1ccc(C(=O)N2CCCN(C)CC2)c(OC)c1 | -0.04% (inactive)
64 | O=C(CSc1nc2ccccc2n1Cc1ccccc1Cl)N/N=C\c1c[nH]c2ccccc12 | 0.56% (inactive)
65 | O=C(NCC1COc2ccccc2O1)c1ccc(NC(=O)c2cc(F)ccc2F)cc1 (stereo not given) | 1.38% (inactive)
66 | C=CCN1C(=O)[C@@H](CC(=O)NCCCCc2ccccc2)[C@]2(C(=O)OCC)CCCCC/C=C/12 | 0.05% (inactive)
67 | CN(CCc1ccccn1)S(=O)(=O)c1ccc2c3c(cccc13)C(=O)N2 | 41.6% (active)
68 | COc1ccc(CCNC(=O)CSc2nc3c([nH]2)c(=O)n(C)c(=O)n3C)cc1 | 0.4% (inactive)
69 | Cc1ccc(-n2c(COc3ccccc3)nnc2SCC(=O)Nc2ccc3c(c2)OCCO3)cc1 | 0.98% (inactive)

Row | Compound | activation
70 | COc1ccc(CN2C(=O)N3Cc4cc(OC)ccc4C3CS2(=O)=O)cc1 (stereo not given) | 0.22% (inactive)
71 | CN(CCO)c1cccc2c1S(=O)(=O)N(Cc1cn(Cc3ccc(C(F)(F)F)cc3)nn1)Cc1ccccc1O2 | 1.21% (inactive)
72 | CCN(CC(=O)Nc1c(F)cccc1F)C(=O)c1cnc(C)cn1 | -0.38% (inactive)
73 | COc1cccc(/C=C/C(=O)Nc2ccc3c(c2)OCCO3)c1 | -0.23% (inactive)
74 | Cc1cccn2c(=O)c3cc(C#N)c(=NC(=O)c4cccnc4)n(CC4CCCO4)c3nc12 (stereo not given) | 17.3% (active)
75 | COC(=O)[C@]12C[C@H](CC(=O)NCc3ccccc3)C(=O)N(Cc3ccccc3)C1=C[C@H](COCc1ccccc1)O[C@@H]2C | -0.24% (inactive)
76 | CCN(CC(=O)Nc1c(F)cccc1F)C(=O)c1ccc(-c2ccc(C(C)=O)cc2)o1 | 13.8% (active)
77 | CC(c1ccc(N)cc1)c1cn(C)c2ccccc12 (stereo not given) | 0.46% (inactive)
78 | COc1ccc(-c2cc(C(=O)n3cnc4ccccc43)c3ccccc3n2)cc1 | 20.8% (active)
79 | COc1cccc(CNC(=O)CNS(=O)(=O)c2ccc3nc(C)sc3c2)c1OC | 0.09% (inactive)
80 | CCOc1ccccc1NC(=O)NC1CCCCCCC1 | 0.05% (inactive)
81 | CC(C)Cc1nc(Nc2ccc(S(=O)(=O)N3CCCC3)cc2)c2nnn(Cc3ccccc3)c2n1 | 18% (active)
82 | CN(C)c1ccc(C2Nc3ccccc3C(=O)N2NS(=O)(=O)c2ccccc2)cc1 (stereo not given) | 4.94% (inactive)
83 | O=C1OCCN1C(=O)[C@H]1[C@H](c2ccc(Cl)cc2)C(c2cccc(Cl)c2)=NN1c1ccc(Br)cc1 | -322% (inactive)
84 | Cc1cc2nc(C(F)(F)F)cc(-c3cccs3)n2n1 | -1.33% (inactive)
85 | COc1ccccc1C(=O)Nn1c(-c2cccs2)nc2ccccc2c1=O | -0.4% (inactive)
86 | CC(=O)Nc1nc2ncccn2c1-c1ccc(C(F)(F)F)cc1 | 17.7% (active)
87 | C/C=C(/C)C(=O)OC1Cc2c(ccc3ccc(=O)oc23)OC1(C)C (stereo not given) | 0.3% (inactive)
88 | C=CCOc1cccc(C2NC(=O)c3ccccc3O2)c1 (stereo not given) | -1.97% (inactive)
89 | CCCCN(CCCC)CC(O)Cn1c2ccccc2c(=O)c2ccccc21 (stereo not given) | 22.1% (active)
90 | Cc1cccc(OCCNC(=O)CSc2ccc(C(F)(F)F)cc2[N+](=O)[O-])c1 | 0.55% (inactive)
